Experimental data reported in PubChem BioAssay (NCATS).
Results filed as inconclusive are left out. Activity calls are given as the source filed them. The call rests on the fitted dose curve; in most records, active means well fitted inhibition curve with a large enough effect; inconclusive means small, poorly fitted or top-dose-only effect; inactive means no such curve, though single readings can be large or run the other way.

Assay: Primary qHTS for small molecule stabilizers of the endoplasmic reticulum resident proteome: Secreted ER Calcium Modulated Protein (SERCaMP) assay (AID 1508630)
Details: SH-SY5Y GLuc-SERCaMP (Gaussia luciferase released on ER calcium loss) secretion, thapsigargin, luminescence; series mostly up to 38.4 µM
Method in brief: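 The SH-SY5Y reporter protocol was run at 3 concentrations up to 38.3 uM (primary) or 11 concentrations (follow-up): 16 h compound, 100 nM thapsigargin for 4 h, then extracellular luciferase luminescence.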

Potency, inactive:
O=C(O)C1Cc2c([nH]c3ccccc23)C(c2coc3ccccc3c2=O)N1 (stereo unspecified)
OCC1=CC[N+]2(Cc3ccccc3)CCC(O)[C@@H]12 (stereo partly specified)
COc1cccc2c3c(c(C)nc12)CC(CO)O3 (stereo unspecified)
COc1ccc([C@@H](C)C(=O)c2ccc(O)cc2O)cc1
COc1cc(C2=N/C(=C\c3ccccc3)C(=O)O2)cc(OC)c1OC
CC12CC[C@@](C(=O)O)(C(=O)C1=O)C2(C)C
COc1ccc(C(=O)OC2CC3CC[C@H](C2)N3C(C)=O)cc1OC (stereo partly specified)
C=C1C[C@@]23CC4C5[C@@]6(C)C[C@H](O)C[C@@]57C2[C@H](O)[C@@H]1[C@H](O)[C@H]3[C@H]7N4C6
COc1ccc2c(c1OC)C(=O)N1c3ccccc3C(=O)OC21 (stereo unspecified)
COC(=O)C1C(=O)C(C(=O)/C=C/c2ccco2)C(=O)CC1(C)C (stereo unspecified)
O=c1ccc2ccc(O[C@@H]3O[C@H](CO)[C@@H](O)[C@H](O)[C@H]3O)c(O)c2o1
C=CC(C)(O)CC1[C@@]2(C)CCCC(C)(C)C2CC[C@]1(C)O (stereo partly specified)
Cc1cn(C2OC[C@@H](O)[C@@H]2CO)c(=O)[nH]c1=O (stereo partly specified)
CC1NC(C(=O)O)Cc2c1[nH]c1ccccc21 (stereo unspecified)
O=c1[nH]c(-c2ccccc2O)nc2ccccc12
CCCc1c(OCC(O)COc2ccc3c(=O)cc(C(=O)O)oc3c2CCC)ccc(C(C)=O)c1O (stereo unspecified)
COc1ccc(-c2cnc(-c3cccnc3)o2)cc1
COC(=O)C1=COC(O[C@H]2OC(CO)[C@H](O)C(O)C2O)[C@H]2C1C(=O)C[C@@H]2C (stereo partly specified)
CN(C)C(=O)OC1=C(c2ccccc2)Sc2ccccc2-n2cccc21
COc1c(CO)cc(CO)cc(CO)c1=O
CN1C(=O)N(C)C2=NNC=NC2(O)C1=O (stereo unspecified)
